Rows were chosen to be rich in hits. Some 21% of all compounds tested hit in one or more screens of this group.
Shiga toxin inh: inhibitors of Shiga toxin in Vero cells; AID 2315; 9.2% of 290,000 active; inhibition, % at 38.7 µM; Vero cells, Shiga toxin protein synthesis inhibition reporter; in the data active = inhibition mostly above about 28%, no sharp cut-off; inactive = mostly below about 43%; note: 0% is about no effect
HCMV inh: blocks human cytomegalovirus replication; activity change, negative = inhibition, % at 57.5 µM; 4.5% of 410,000 active; HFF cells, HCMV-luciferase reporter, 72 h; hits give low values; in the data active = activity change below about -60%; inconclusive = no clear call, values can overlap the other calls; inactive = above about -39%; note: % is set by controls: 0 for no effect and ±100 for the full control effect
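Two-dose cell screen: HFF monolayers treated with compounds and infected with luciferase-expressing HCMV at 1 PFU/cell, 72 h at 37C, then lysed for luciferase measurement.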
HCV inh: HCV inhibition; Potency, µM (doses to about 41.8 µM), for the others: at the top dose activity change, negative = inhibition, most hits filed as inhibitors; Huh7.5.1 HCVcc-Cre infection, luciferase reporter, 44 h; 3.4% of 340,000 active; note: potency is the fitted concentration of half-maximal effect; % is set by controls: 0 for no effect and ±100 for the full control effect
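Cells (1,000/well) were plated 4 h before compound, then infected with HCVcc-Cre virus (~0.5 moi). After 44 h further culture, infection was read as luciferase luminescence following a 15 min substrate incubation at room temperature.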
Pf growth 96h: P. falciparum growth inhibition at 96 hours; P. falciparum luciferase reporter growth, 96 h; Potency, µM (doses to about 28.7 µM), inactives show at the highest dose activity change, negative = inhibition, usual class: inhibitors; 6.9% of 320,000 active; AID 504834; note: potency is the fitted concentration of half-maximal effect; % is set by controls: 0 for no effect and ±100 for the full control effect
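Two parasite generations (96 h, 37 C, 5% CO2) of compound exposure in infected erythrocytes (0.05% parasitemia, 2% hematocrit). Luciferase-reporter P. falciparum; decreased luminescence indicates inhibited growth, aimed at apicoplast-acting delayed death.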
Cycloheximide cs: affects cycloheximide protein synthesis inhibition readout, counter-screen; 12% of 300,000 active; cell reporter, cycloheximide protein synthesis inhibition counterscreen; max response, %; in the data active = max response mostly above about 13%, no sharp cut-off; inactive = mostly below about 14%; note: read at 38.3 µM for the half of the compounds with a filed dose; 0% is about no effect
Pf growth 48h: inhibits P. falciparum growth in the first generation, 48 h; P. falciparum luciferase growth in erythrocytes, 48 h; Potency, µM (titrated, usually from 28.7 µM), inactives show at the top dose activity change, negative = inhibition, actives largely listed as inhibitors; 5.9% of 310,000 active; note: potency is the fitted concentration of half-maximal effect; % is set by controls: 0 for no effect and ±100 for the full control effect
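Firefly luciferase activity from engineered P. falciparum reports growth; inhibitors lower the luminescent signal. Cultures contained 2% hematocrit erythrocytes at 0.1% final parasitemia.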
The depositor's hits bear a star; ? = inconclusive; · = not tested or not shown; + = active, no number. Unless noted, calls come from the whole dose curve; as a rule, active = well fitted inhibition curve with a large enough effect; inconclusive = small, poorly fitted or top-dose-only effect, or another doubt; inactive = no such curve, though single readings can be large or run the other way.

SMILES	Shiga toxin inh	HCMV inh	HCV inh	Pf growth 96h	Cycloheximide cs	Pf growth 48h
O=C(c1cccs1)N1CCCc2ccccc21	-4	-11	?	15%	-3	-14%
CCOc1cccc(C(=O)NC(=S)Nc2ccc(N3CCN(CC)CC3)cc2)c1	51	-30	?	?	0	?
CC(C)C[C@H]1COc2cccc(N3CCCCC3)c2S(=O)(=O)N1	·	-5	·	·	·	·
COc1ccc2c([N+](=O)[O-])c(-c3ccccc3)[nH]c2c1	·	-20	·	·	·	·
O=C1CCC(C(=O)N2CCCCO2)CN1Cc1ccc(Cl)cc1 (stereo unspecified)	37	4	·	-4%	12	50%
O=C(C[n+]1cnn(CC(=O)c2ccc(Cl)cc2Cl)c1)c1ccc([N+](=O)[O-])cc1	-12	58	?	?	-3	3.7µM*
CC(C)CNC(=O)C(=O)NCC1OCCCN1S(=O)(=O)c1ccc2c(c1)OCCO2 (stereo unspecified)	-12	-17	-1%	-6%	-3	1%
Cc1cccc(C(=O)N(Cc2ccccc2F)C2CCS(=O)(=O)C2)c1 (stereo unspecified)	·	-18	·	·	·	·
CCc1ccc(NC(=O)Nc2ccsc2C(=O)OC)cc1	42*	77	-19%	22%	36*	268%
CCNC(=O)COC(=O)c1ccc(-c2nc3ccccc3s2)s1	99*	-1	10%	179%	34*	236%
Clc1ccccc1OCc1nn2c(-c3ccncc3)nnc2s1	-6	6	-23%	15%	-1	-20%
Cc1ccc(S(=O)(=O)N2CCN(C(=S)NCc3ccc4c(c3)OCO4)CC2)cc1	-17	-12	?	?	10	1.9µM*
Cc1cc(Nc2ccccc2)nc2cc(O)ccc12	114*	67	?	-28%	37*	0.33µM*
CCC1CCCCN1C(=O)COc1ccc(N(C)S(=O)(=O)c2ccc(C)cc2)cc1 (stereo unspecified)	22	-27	10µM*	?	1	?
COc1ccc(-c2cc(C(=O)Nc3nc4ccccc4s3)c3ccccc3n2)cc1OC	43*	2	-24%	-32%	16*	4%
CCOC(=O)c1c(NC(=O)c2cc(C)on2)c2cc([N+](=O)[O-])ccc2n1C	-6	·	11%	13%	-3	34%
Cn1ccc2cc(S(=O)(=O)N3CCN(S(=O)(=O)c4c(F)cccc4F)CC3)ccc21	-6	·	·	·	-6	·
CN(c1ccc(OCC(=O)N2CCCC2)cc1)S(=O)(=O)c1ccc(Cl)cc1	·	1	11%	?	·	10µM*
O=C(CN(Cc1ccccc1Cl)C(=O)CCC(=O)Nc1nccs1)NCC1CCCO1 (stereo unspecified)	-6	10	3%	?	-4	7%
COc1cc(CNCCO)ccc1OCC(=O)Nc1ccc(Br)cc1	23	55	5.6µM*	·	24*	?
Cc1ccc(S(=O)(=O)NNC(=O)Nc2ccc([N+](=O)[O-])cc2)c(C)c1	-7	-29	9%	-28%	1	1%
COc1ccc(Cn2ccc3nc(C)c(C(=O)N4CCN(c5ccc(F)cc5)CC4)cc3c2=O)cc1	·	1	·	·	·	·
Cc1cc(C(=O)N/N=C/c2ccc[nH]2)no1	45	-20	?	69%	20	14%
COc1ccc(C2(C)NC(=O)N(CC(=O)N(c3ccccc3)C3CCS(=O)(=O)C3)C2=O)cc1 (stereo unspecified)	·	-18	7%	·	·	·
COc1ccc(C(=O)N2CCc3cc(OC)c(OC)cc3C2c2ccc(OC)c(OC)c2)cc1OC (stereo unspecified)	-2	-13	5%	6.6µM*	8	13µM*
SMILES	Shiga toxin inh	HCMV inh	HCV inh	Pf growth 96h	Cycloheximide cs	Pf growth 48h
Cc1c(CCNC(=O)c2ccc(C(C)(C)C)cc2)sc2nc(-c3ccc(F)cc3)nn12	·	-31	·	·	·	·
Cc1ccccc1CN(C)CC(=O)Nc1ccccc1-c1ccccc1	-5	?	?	9.3µM*	-2	?
CCOC(=O)CNC(=O)CSc1nc(-c2ccc(C)cc2)ns1	48*	6	4%	39%	24	35%
CCC1(c2cccc(O)c2)CCCCN(C)C1 (stereo unspecified)	·	-68*	-66%	14%	·	-4%
CCc1nnc(NC(=O)c2ccc(OCc3c(C)noc3C)c(OC)c2)s1	-4	14	?	?	-10	201%
CC1CN(C(=S)SCCN2Cc3ccccc3C2=O)CC(C)O1 (stereo unspecified)	9	-29	-1%	22%	6	1%
CC(=O)Nc1ccc(-c2csc(NC(=O)C3CCN(S(=O)(=O)c4cccs4)CC3)n2)cc1	-12	-69*	?	?	1	2.1µM*
COc1cc(/C=C2\N=C(c3ccccc3)NNC2=O)cc(OC)c1OC	-6	-81*	5%	?	-5	-29%
COc1ccc(NC(=O)C(NC(=O)CC2NC(=O)NC2=O)c2ccccc2)cc1 (stereo unspecified)	-13	?	9%	-14%	-1	26%
Cc1ccc(N(Cc2cccs2)C(=O)C(C)Oc2ccc(Cl)c(C)c2)cc1 (stereo unspecified)	·	-23	·	·	·	·
CC(Sc1ccccc1)C(=O)N1CCN(S(=O)(=O)c2ccccc2)CC1 (stereo unspecified)	-6	-63*	26%	-43%	-2	16%
CC1CN=C(c2cc(Cl)c(N)c(Cl)c2)c2c3ccc(C(F)(F)F)cc3[n+]([O-])n21 (stereo unspecified)	·	40	·	·	·	·
O=C(N/N=C/c1cn(-c2cccs2)nc1-c1ccccc1)c1ccccc1O	94*	-14	?	6.6µM*	49*	?
NC(=O)c1oc2ccccc2c1NC(=O)c1nc2ccccc2s1	99*	8	?	-72%	41*	164%
Cc1cccc(N2C(=O)N3[C@@H]4c5ccccc5OC[C@@H]4[C@@H](c4ccccc4)[C@]3(C)C2=O)c1	-1	·	-10%	12µM*	0	?
CN1C(=O)CSc2ccc(NC(=O)NCc3cccnc3)cc21	-7	-61*	?	-27%	-4	-28%
COc1cccc(CN(C)C(=O)CC[C@H]2O[C@@H](n3ccc(=O)[nH]c3=O)[C@H](O)[C@@H]2O)c1	·	22	·	·	·	·
C=CCNc1ncnc2c1cnn2-c1cccc(C)c1	+	100	?	0%	34*	175%
CCCCCC(=O)N/N=C/c1ccc([N+](=O)[O-])o1	28	-23	?	·	9	·
